This note sets out measurements from publication PMC4336329 (PLoS ONE, 2015).

Among all 310,000 compounds or so, about 14,000 (4.5%) showed an effect of 50% or more. The effect is printed as a negative number. What follows is part of a selection rich in strong results, with near analogues and random picks from the rest.
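Also: peak tail current of the secondary pulse compared with the same well before compound.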

In this assay the target is human ether-à-go-go-related gene (hERG) potassium channel (human, UniProt Q12809). Kind of assay: primary screen, population patch clamp on CHO cells stably expressing hERG; higher = less effect of the substance.
human ether-à-go-go-related gene (hERG) potassium channel, sequence (Q12809 whole entry, looked up): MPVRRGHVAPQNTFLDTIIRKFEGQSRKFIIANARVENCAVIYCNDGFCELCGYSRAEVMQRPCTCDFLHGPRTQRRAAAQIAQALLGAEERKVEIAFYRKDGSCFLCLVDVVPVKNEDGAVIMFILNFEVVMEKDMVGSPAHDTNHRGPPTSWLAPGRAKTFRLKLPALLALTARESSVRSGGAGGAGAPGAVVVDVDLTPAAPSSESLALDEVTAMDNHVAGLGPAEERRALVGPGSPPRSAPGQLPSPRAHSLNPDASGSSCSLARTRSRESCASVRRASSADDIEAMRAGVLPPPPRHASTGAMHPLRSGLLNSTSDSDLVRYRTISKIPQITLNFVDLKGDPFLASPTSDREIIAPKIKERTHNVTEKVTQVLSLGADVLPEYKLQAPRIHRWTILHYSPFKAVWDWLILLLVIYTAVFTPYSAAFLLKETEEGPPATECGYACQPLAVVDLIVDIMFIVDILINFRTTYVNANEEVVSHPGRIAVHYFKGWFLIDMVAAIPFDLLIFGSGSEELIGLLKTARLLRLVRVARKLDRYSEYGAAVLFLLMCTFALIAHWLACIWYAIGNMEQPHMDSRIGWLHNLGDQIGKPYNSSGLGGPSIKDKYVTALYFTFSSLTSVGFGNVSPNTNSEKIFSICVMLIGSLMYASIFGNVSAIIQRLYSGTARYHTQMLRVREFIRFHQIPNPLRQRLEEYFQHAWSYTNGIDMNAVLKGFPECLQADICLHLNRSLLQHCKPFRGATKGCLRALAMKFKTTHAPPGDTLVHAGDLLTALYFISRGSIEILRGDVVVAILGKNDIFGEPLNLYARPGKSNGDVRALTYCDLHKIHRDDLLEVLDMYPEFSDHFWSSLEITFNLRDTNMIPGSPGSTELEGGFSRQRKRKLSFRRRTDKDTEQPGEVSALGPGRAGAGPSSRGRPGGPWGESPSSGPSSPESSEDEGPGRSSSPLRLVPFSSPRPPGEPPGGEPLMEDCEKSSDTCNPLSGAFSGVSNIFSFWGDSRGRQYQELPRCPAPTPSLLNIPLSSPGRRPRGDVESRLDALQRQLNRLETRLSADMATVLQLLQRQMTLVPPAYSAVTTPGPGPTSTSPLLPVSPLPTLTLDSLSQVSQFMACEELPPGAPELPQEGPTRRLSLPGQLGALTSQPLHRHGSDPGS
With `COc1ccc(NC(=O)Nc2cc(C)ccc2F)cc1`, the “hERG current change (%, negative = inhibition) at 10uM” value stood at 0.822%. The result for `COc1ccc(C2/C=C\CN(C(=O)Nc3ccc(C(F)(F)F)cc3)CC(=O)N2Cc2ccc(F)cc2)cc1` (stereo not shown) reads 6.55%. Consider `COc1ccc(/C=N/NC(=O)c2cccnc2)cc1CN1CCN(c2ccc(F)cc2)CC1`, for which the “hERG current change (%, negative = inhibition) at 10uM” value was -51%. The same measure for `COc1ccc(C2NC(C(=O)O)CS2)cc1COCC(F)(F)F` (stereo not shown): 3.38%; for `O=C(COC(=O)C(Cc1ccccc1)NC(=O)c1ccccc1)c1ccccc1` (stereo not shown): -1.84%. The result for `COc1cc(C(=O)N2CCN(C(=O)c3ccccc3)CC2)cc(OC)c1OC` reads 8.49%; that for `CS(=O)Cc1cc(Oc2ccccc2)nc(-c2ccncc2)n1` (stereo not shown), -16.5%. `COc1ccc(/C=C(\NC(=O)c2ccc([N+](=O)[O-])cc2)C(=O)NCCCn2ccnc2)cc1`: the “hERG current change (%, negative = inhibition) at 10uM” value is reported as -69.4%.

Consider `CCC(C)(C)n1nnnc1CN1CCC(n2c(C)nc3cc(C(F)(F)F)ccc32)CC1`, for which the “hERG current change (%, negative = inhibition) at 10uM” value is -5.5%.

As for `Cc1cc(N2CC(C)OC(C)C2)n2cc(-c3ccccc3)nc2n1` (stereo not shown), the “hERG current change (%, negative = inhibition) at 10uM” value is given as -61.7%.

For `COc1ccc(C(=O)N2CCN(Cc3ccccc3C(F)(F)F)CC2)cc1.O=C(O)C(=O)O`, the “hERG current change (%, negative = inhibition) at 10uM” value worked out at -1.25%.

On to `CN(CC(=O)NC(=O)NCc1ccco1)Cc1nc2ccccc2c(=O)[nH]1`, for which the “hERG current change (%, negative = inhibition) at 10uM” value came out at -3.41%. With `COc1cc2nc(SCC(=O)NCc3ccco3)n(Cc3ccc(Cl)cc3)c(=O)c2cc1OC`, the “hERG current change (%, negative = inhibition) at 10uM” value worked out at -3.17%. The same measure for `COc1ccc(N2C(=O)/C(=C/c3ccc(N(C)C)o3)C(=O)NC2=S)cc1`: 3.28%; for `CCCOc1ccc(C(=O)Nc2ccc3c(c2)OCO3)cc1`: 16.1%; for `O=C(CN1C(=O)COc2ccc(S(=O)(=O)N3CCCC3)cc21)N1CCCC1`: 9.85%. The result for `CCC(OCC(O)CN1CCN(CCN2C(=O)c3cccc4cccc(c34)C2=O)CC1)c1ccccc1.Cl` (stereo not shown) reads -58.4%.

Take `Cc1oc(-c2cccs2)nc1CN1CCC(C(=O)N2CCCC2)CC1`: the “hERG current change (%, negative = inhibition) at 10uM” value was determined as -11.2%. The result for `O=[N+]([O-])c1ccc(C(O)CN2CCOCC2)cc1` (stereo not shown) reads 18.5%.

On to `N#Cc1ccc(C23CC4(C2)[C@H](CN(P(=O)(c2ccccc2)c2ccccc2)[C@@H]4c2ccccc2)C3c2ccc(Cl)nc2)cc1` (stereo partly shown), for which the “hERG current change (%, negative = inhibition) at 10uM” value came out at -8%. As to `COc1ccc(N2CCN(C(=O)CCS(=O)(=O)c3ccc(OC)cc3)CC2)cc1`, the “hERG current change (%, negative = inhibition) at 10uM” value is -19.3%. The same measure for `Cc1ccc(Nc2cccc(C(F)(F)F)c2)nn1`: -0.351%; for `COc1ccc(Cn2nnnc2C(c2cc3cc(C)cc(C)c3[nH]c2=O)N2CCOCC2)cc1` (stereo not shown): -58.2%. As to `NC(=O)C1CCN(Cc2ccc(OCc3ccccc3)cc2)CC1.O=C(O)C(=O)O`, the “hERG current change (%, negative = inhibition) at 10uM” value is -29.5%. Consider `O=[N+]([O-])c1cccc(-c2c[n+]3c(n2-c2ccccc2)SCC3)c1.[Br-]`, for which the “hERG current change (%, negative = inhibition) at 10uM” value is -42.3%.

Regarding `CCOC(=O)c1cc2c(=O)n3ccccc3nc2n(CCCOC)c1=NC(=O)C(C)(C)C`, the “hERG current change (%, negative = inhibition) at 10uM” value is listed as -7.42%. The same measure for `COc1cccc(NC(=O)CCC(=O)NCc2ccco2)c1`: 17.2%; for `COc1ccc(-c2cc(=O)[nH]c(=O)[nH]2)cc1`: -3.74%; for `CCOC(=O)c1ccc(Nc2cc(C)nc3ncnn23)cc1`: -15.1%. Take `CN1N=C(C(=O)N2CCc3c([nH]c4ccccc34)C2c2c(F)cccc2Cl)CCC1=O` (stereo not shown): the “hERG current change (%, negative = inhibition) at 10uM” value was -97.3%. As to `Nc1nc(CSC(=S)N2CCOCC2)nc(Nc2ccc(F)cc2)n1`, the “hERG current change (%, negative = inhibition) at 10uM” value was 7.31%. The same measure for `CCOC(=O)c1ccccc1NC(=S)N1CCN(C2CCCCC2)CC1`: -62.3%; for `CCN(CC(=O)Nc1c(F)cccc1F)C(=O)CSCC(=O)Nc1ccc(OC)cc1`: -3.35%. Consider `COc1ccc(-c2nc(CN3CCN(Cc4cccc(F)c4)CC3)c(C)o2)cc1`, for which the “hERG current change (%, negative = inhibition) at 10uM” value came out at -46.6%. Turning to `COc1ccc(CCN(C)C2CCCN(C(=O)c3sccc3C)C2)cc1OC` (stereo not shown), the “hERG current change (%, negative = inhibition) at 10uM” value is listed as -55%. For `O=c1c(C(c2ccc(Cl)cc2)c2c(O)nc3n(c2=O)CCCS3)c(O)nc2n1CCCS2`, the “hERG current change (%, negative = inhibition) at 10uM” value is given as 21.3%. `C/C(=N\NC(=O)c1c(Br)c(C)nn1C)c1cccc(NC(=O)C2CCC2)c1`: the “hERG current change (%, negative = inhibition) at 10uM” value is -19.4%. With `COc1ccccc1NC(=O)CSc1nc(=O)n(CCN(C)C)c2c1CCCC2`, the “hERG current change (%, negative = inhibition) at 10uM” value is -40.4%. In the case of `CCOc1ccc(OCc2cccc(C(=O)N3CCCCCC3)c2)cc1`, the “hERG current change (%, negative = inhibition) at 10uM” value is given as -69.3%. On to `CCCCC(c1nnnn1C1CCCC1)N1CCN(C(=O)c2ccco2)CC1.Cl` (stereo not shown), for which the “hERG current change (%, negative = inhibition) at 10uM” value is -47%. With `COc1ccc(-c2cc(C)no2)cc1S(=O)(=O)N1CCCN(Cc2ccc(F)cc2)C1`, the “hERG current change (%, negative = inhibition) at 10uM” value is recorded as -16.9%. The same measure for `Cc1cc(C)c(S(=O)(=O)NCc2ccc3c(c2)OCO3)cc1C`: -6.86%; for `COc1ccc(CCN(C)C(=O)c2cc(=O)c3ccccc3o2)cc1OC`: 7.6%. Consider `O=C(Nc1ccc(-n2cnnn2)cc1)C1CCCN1C(=O)NC1CCCCC1` (stereo not shown), for which the “hERG current change (%, negative = inhibition) at 10uM” value is -63.3%.

Take `O=C1CCN(Cc2ccc([N+](=O)[O-])cc2)CCN1[C@H](CO)c1ccccc1`: the “hERG current change (%, negative = inhibition) at 10uM” value is on record as -37.4%. On to `COc1ccc(-n2cc(CNCCN3CCOC3=O)c(-c3ccccc3Cl)n2)cc1`, for which the “hERG current change (%, negative = inhibition) at 10uM” value is -18.5%.

As for `CC(=O)N1CCN(CC(O)COc2ccc(Br)cc2)CC1.O=C(O)C(=O)O` (stereo not shown), the “hERG current change (%, negative = inhibition) at 10uM” value is -10.7%. In the case of `O=C(/C=C/c1ccc([N+](=O)[O-])cc1)N1CCN(c2ccccc2F)CC1`, the “hERG current change (%, negative = inhibition) at 10uM” value amounted to -34.2%. Regarding `Cc1ccc(OCC(O)CN2CCN(c3ccc(C)cc3)CC2)cc1` (stereo not shown), the “hERG current change (%, negative = inhibition) at 10uM” value is -28%. Take `C=CCn1cc(C(=O)NCCCOC)c(=O)c2cc(S(=O)(=O)N(CC)CC)ccc21`: the “hERG current change (%, negative = inhibition) at 10uM” value is given as -30.5%. As for `O=C(CSc1nnc(-c2ccncc2)n1Cc1ccco1)Nc1ccccc1F`, the “hERG current change (%, negative = inhibition) at 10uM” value is reported as -20.4%. In the case of `CN(C)S(=O)(=O)c1cccc(C(=O)Nc2ccc(S(=O)(=O)N3CCCC3)cc2)c1`, the “hERG current change (%, negative = inhibition) at 10uM” value is 25.5%. With `O=C(CSc1nc2c(c(=O)n1-c1ccc(Cl)cc1)SCC2)N1CCCC1`, the “hERG current change (%, negative = inhibition) at 10uM” value is -17.4%. The same measure for `COc1ccc(NC(=O)c2ccco2)cc1NC(=O)c1cc2ccccc2o1`: 3.33%; for `Cc1ccc(S(=O)(=O)Nc2ccc3cn[nH]c3c2)c(C)c1`: -18.1%. The same measure for `CN(CCC#N)C(=O)COC(=O)c1ccccc1C(=O)c1ccc(Cl)c([N+](=O)[O-])c1`: -0.749%. As for `Cc1ccc(SC(C)c2nc(-c3cccnc3)no2)cc1` (stereo not shown), the “hERG current change (%, negative = inhibition) at 10uM” value is -30.5%. The result for `CCOC(=O)C1CCN(C(=O)C2CCN(S(=O)(=O)CC)CC2)CC1` reads -2.7%.
